# Sampled rows, rich in hits. Any-hit rate of the full collection: about 10%.
# ALDH1A1 inh – qHTS Assay for Inhibitors of Aldehyde Dehydrogenase 1 (ALDH1A1) | Aldehyde dehydrogenase 1A1 (Homo sapiens), P00352 | Potency, µM (highest dose often 75.3 µM), actives largely listed as inhibitors | hit rate 7.3% among 220,000 | Purified ALDH1A1, NADH fluorescence, propionaldehyde substrate
# Luc counter – Counterscreen for Luciferase (Kinase-Glo TM) Inhibition. hit rate 0.28% among 200,000. Kinase-Glo luciferase, ATP luminescence, 8 min. Potency, µM (series often up to 38.3 µM), hits mostly inhibitors. AID 1379, 2008; active = well fitted inhibition curve with a large enough effect; inconclusive = small, poorly fitted or top-dose-only effect; note: nearly all actives have a fitted effect of over 60% in size
#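 Inhibition of Kinase-Glo luciferase light generation was assessed at 10 uM ATP in pH 7.2 imidazole buffer, with luminescence measured after eight minutes at ambient temperature.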
# HPGD block – qHTS Assay for Inhibitors of HPGD (15-Hydroxyprostaglandin Dehydrogenase) | purified HPGD, NADH fluorescence kinetic, PGE2 substrate | Potency, µM, hits mostly inhibitors | hit rate 4.3% among 150,000 | AID 894, 2007
# Target sequence (P15428 whole entry, looked up): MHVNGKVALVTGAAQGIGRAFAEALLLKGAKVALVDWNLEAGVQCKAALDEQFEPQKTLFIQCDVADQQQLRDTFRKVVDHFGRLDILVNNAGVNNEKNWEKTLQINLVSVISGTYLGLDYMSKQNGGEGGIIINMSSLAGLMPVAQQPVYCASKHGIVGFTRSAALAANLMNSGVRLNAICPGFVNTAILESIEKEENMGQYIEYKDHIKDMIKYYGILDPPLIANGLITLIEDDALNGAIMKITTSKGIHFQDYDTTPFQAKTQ
#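 NADH formation kinetics: reaction with 30 uM PGE2 and 1 mM NAD+ (final), 20 nM enzyme, Tris-HCl pH 8 with Tween 20, after 15 min compound preincubation at room temperature. Fluorescence change, last versus first of five reads.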
# Lamin A splicing – qHTS Assay for Modulators of Lamin A Splicing; HeLa LMNA splicing GFP/RFP minigene ratio, 48 h; hit rate 0.01% among 200,000; AID 1487, 2009; Potency, µM (titrated, usually from 46.1 µM), usual class: inhibitors; active = well fitted inhibition curve with a large enough effect in the signal ratio, with a control signal flat, not every such curve was filed as active; inconclusive = small, poorly fitted or top-dose-only effect, or effect the other way, or a change in a side signal; the % refers to the signal ratio
#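 S3 HeLa cells stably expressing lamin A-EGFP splicing minigene plus DsRed2, 600 cells/well, 48 h compound exposure at 37C. Laser-scanning cytometry; analysed as GFP (500-530 nm)/RFP (575-640 nm) total intensity ratio; 0.5% DMSO vehicle.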
# PNC assembly inh – High Content Assay for Compounds that inhibit the Assembly of the Perinucleolar Compartment; PC3M PTB-GFP, PNC prevalence imaging, 16 h; stronger effect = lower value; activity change (PNC), negative = inhibition, % at 10 µM; hit rate 3.1% among 140,000; AID 2417, 2010;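 active = readout at or below -70, meaning at least 70% loss of cells showing the perinucleolar compartment, a nuclear body marking cancer cells; inconclusive = readout between -30 and a set limit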
#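 PC3M cells stably expressing PTB-GFP, 750–1000 cells/well, treated 16 h at 37 °C with compound (23 nl of library stock), in duplicate. After paraformaldehyde fixation and Hoechst stain, imaged at 20x; PNC prevalence scored by image analysis.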
# Hits are given with their value; 0 = inactive; ? = inconclusive; - = no result given; ! = not confirmed by another sample; [ ] = another dose, or the depositor's remark. Unless noted, calls come from the whole dose curve; as a rule, active = well fitted inhibition curve with a large enough effect (not every such curve was filed as active); inconclusive = small, poorly fitted or top-dose-only effect, or another doubt; inactive = no such curve, though single readings can be large or run the other way.
SMILES,ALDH1A1 inh,Luc counter,HPGD block,Lamin A splicing,PNC assembly inh
Cc1c2oc3c(C)ccc(C(=O)N[C@@H]4C(=O)N[C@@H](C(C)C)C(=O)N5CCC[C@@H]5C(=O)N(C)CC(=O)N(C)[C@@H](C(C)C)C(=O)O[C@H]4C)c3nc-2c(C(=O)N[C@@H]2C(=O)N[C@@H](C(C)C)C(=O)N3CCC[C@@H]3C(=O)N(C)CC(=O)N(C)[C@@H](C(C)C)C(=O)O[C@H]2C)c(N)c1=O,?,0,?,-,-
Cc1ccc(CSC2=Nc3ccccc3C3=NC(CCC(=O)NC4CCCCC4)C(=O)N23)cc1 (stereo not given),-,-,-,0,-
COC(=O)CNC(=O)C(NC(=O)OCc1ccccc1)C(C)C (stereo not given),0,0,-,?,-
CCN1C(=O)[C@H]2[C@H]3[C@H](O)[C@H](O)C/C(=N/OC/C=C(\C)CCC=C(C)C)[C@H]3CC[C@@H]2C1=O,0[13.5 µM],-,-,-,-
Cc1ccc(SCc2cc(=O)[nH]c(/N=C(\N)Nc3ccc(C)c(C)c3)n2)cc1,8.91µM,0,0,0,0
CN1C(=O)c2cccc3c(S(=O)(=O)Nc4ccccn4)ccc1c23,?,0,0,?,0
C[N+](C)(C)c1cc2c(nn1)Nc1ccccc1S2,0[13.5 µM],0[7.66 µM],?,-,-
Cc1cc2c(OCC(CNC(C)(C)C)OC(=O)c3ccccc3)cccc2[nH]1 (stereo not given),0,-,-,0,-
CCCN1C(=O)/C(=C/c2nc3ccccc3c(=O)[nH]2)c2cc(C)ccc21,0,-,-,-,-
O=C(CSc1nccc(=O)[nH]1)Nc1ccc(Br)c(Cl)c1,?,0,32µM,?,0
COCCCNC(=O)c1cnn(-c2ccc(F)cc2F)c1C1CCNCC1,-,-,-,0,-
CCN(CC)c1ccc2ccc(=O)oc2c1,?,0,-,0,-
COc1ccc(OCC(O)CN2CCN(c3ncccn3)CC2)cc1 (stereo not given),0,0,0,0,-122
O=C(c1ccco1)N1CCN(c2ncnc3c2nnn3Cc2ccccc2Cl)CC1,?,0,35µM,?,0
COC(=O)CN(c1ccc(OC)cc1OC)S(=O)(=O)c1ccccc1[N+](=O)[O-],19µM,0,-,0,-
CN(C)c1cc2c(c(N(C)C)c1)C(=O)c1ccccc1C2=O,0.708µM,11.2µM,0,0,0
CCN(CC)CCn1c(-c2ccccc2)nc2c(NCCO)nc(C)nc21,?,0,?,-,-
COc1ccc(N/C(N)=N/c2nc(CSc3ccc(Cl)cc3)cc(=O)[nH]2)cc1,0,0,0,0,0
Cc1ccc(C(=O)CSc2nnc(-c3ccccc3)o2)cc1,0,0,0,0,-94.9
O=C(c1ccco1)N1CCN(c2nc(C(F)(F)F)nc3c2nnn3Cc2ccccc2)CC1,14µM,0,?,?,0
N#Cc1c(-c2ccccc2)ccnc1Oc1ccccc1,?,0,0,0,-96.3
Cc1ccccc1NC(=O)CSC1=Nc2ccccc2C2=NC(Cc3ccccc3)C(=O)N12 (stereo not given),-,-,-,0,-
CCCCNC(=O)NS(=O)(=O)c1ccc(N)cc1,0,0,0,-,-
CN(C)[C@H]1C(=O)C(C(=O)NCN2CCCC2)=C(O)[C@]2(O)C(=O)C3=C(O)c4c(O)cccc4[C@](C)(O)[C@H]3C[C@H]12,0[13.5 µM],0[7.66 µM],0,?,-
CCCNS(=O)(=O)c1ccc(OCC(=O)N2CCOCC2)cc1,0,0,0,0,-100.0
SMILES,ALDH1A1 inh,Luc counter,HPGD block,Lamin A splicing,PNC assembly inh
CCCCC(=O)N(Cc1nc2sc(C)c(C)c2c(=O)[nH]1)C1CCCC1,?,0,-,-,-
COc1ccc(NC(=O)Cc2c[nH]c3ccccc23)cc1S(=O)(=O)N1CCOCC1,0,0,-,0,-
Cc1nnc(SCC(=O)Nc2ccc(Cl)cn2)s1,0,0,0,0,-119
CN(C)C=NC(=O)c1cc(C(=O)c2ccc(Cl)cc2)c[nH]1,0,0,-,-,-
CCn1c(SCC(=O)N2CCCCC2)nc(O)cc1=O,0,0,0.282µM,0,0
CCOC(=O)c1c(-c2ccc(-c3ccccc3)cc2)csc1NC(=O)C1C2CCC(O2)C1C(=O)O (stereo not given),?,0,14.1µM,0,0
Cc1cc(C)c(OCC(=O)Nc2nc(-c3ccccn3)cs2)c(C)c1,?,0,-,?,-
C=C(C)CSc1cc(C)c(C#N)c2nc3ccccc3n12,0,0,?,0,-93.2
O=C(Nc1nnc(C2CC2)s1)c1cc(-c2ccccc2)nn1-c1ccccc1,0,0,0,?,-81
COc1ccc(C)cc1NC(=O)CN1c2ccccc2S(=O)(=O)c2ccccc21,-,-,-,0,-
CN(Cc1ccco1)c1nc(-c2ccccc2Cl)nc2ccccc12,0,0,0,?,-
O=C(CSc1nnc(-c2c[nH]c3ccccc23)o1)N1CCCCC1,?,0,28µM,?,0
Fc1ccc(CSc2nc3ncc(Br)cc3[nH]2)cc1,0,0,0.63µM,0,0
COc1ccc(NC(=S)N(Cc2ccc(N(C)C)cc2)Cc2ccco2)cc1,11.2µM,0,0,?,0
COc1ccc(NC(=O)CC2SC(N)=NC2=O)c([N+](=O)[O-])c1 (stereo not given),25µM,0,-,-,-
Cc1cccc(NC(=O)COC(=O)CCc2ccc(S(=O)(=O)N3CCOCC3)cc2)c1C,3.5µM,0,-,-,-
CCCOC(=O)c1ccc(O)cc1,10µM!,-,0,?,-
O=[N+]([O-])c1ccc(SCCc2ccncc2)cc1,7.94µM,-,-,-,-
Cc1ccc(C(=O)[C@@H]2[C@H]3C4COC(O4)C(=O)[C@@H]3[C@H]3C=Cc4ccccc4N32)cc1 (stereo not given in full),?,0,0,-,-
c1ccc2scnc2c1,?,-,0,-,-
N#C/C(=C/c1ccccc1[N+](=O)[O-])c1nnc2n1CCCCC2,22µM,0,2.5µM,0,?
CC(C)CC(N=Cc1c(O)c2ccccc2oc1=O)C(=O)O (stereo not given),14µM,0,-,-,-
COc1ccc(NC(=O)c2cc(S(=O)(=O)NCC3COc4ccccc4O3)ccc2F)cc1 (stereo not given),?,0,0,?,0
Cc1ccc(C)c(S(=O)(=O)Nc2ccc3scnc3c2)c1,1.78µM,0,0,0,0
COc1ccc(CNC(=O)CCCN2C(=O)c3cccnc3Oc3ccc(Cl)cc32)cc1,-,-,-,0,-
SMILES,ALDH1A1 inh,Luc counter,HPGD block,Lamin A splicing,PNC assembly inh
Cc1ccc(NC(=O)c2ccccc2)s1,0,?,0,0,0
O=C1OC(=O)c2ccccc21,0,-,0,-,-
CCN(CC(=O)Nc1ccc2c(c1)OCCO2)Cc1cc(=O)oc2c(C)c(C)ccc12,16µM,0,0,0,?
Clc1cccc(OCCN2CCNCC2)c1,18µM,0,0,?,0
COCCn1cnnc1SCC(=O)Nc1cccc(S(=O)(=O)N(C)c2ccccc2)c1,5.6µM,0,-,-,-
N#Cc1ccc(CSc2nnc(Cc3cccs3)n2Cc2ccco2)cc1,11.2µM,0,0,0,0
S=C(c1ccc(-c2ccc(Cl)cc2)o1)N1CCCCC1,?,0,0,0,0
COc1ccc(NC(=S)NC(NC(=O)c2cccc3ccccc23)C(Cl)(Cl)Cl)c([N+](=O)[O-])c1 (stereo not given),28µM,0,0,?,0
CCCCC(=O)Nc1sc(C(=O)N(CC)CC)c(C)c1C(=O)OC,8.9µM,0,2.5µM,0,-100
Cc1ccc(S(=O)(=O)Nc2ccc(NC(=O)c3cccnc3)cc2)cc1,14.1µM,0,-,-,-
COc1ccc(C(=O)N2CC(=O)N(CCc3ccccc3)C(=O)C2)cc1OC,0,0,0,0,0
Cc1nc(SCC(=O)NCc2ccccc2)c2oc3ccccc3c2n1,0,0,0,0,0
